“And” between values parts separate entries of the source, which are not always exact repeats. Equal entries are not always repeated. Results filed as inconclusive are left out. The source holds several records for some structures; these can differ, active in one and inactive in another. The source made the active and inactive calls. The calls were made as follows, unless noted: active = hit-call score of the fitted dose curve at least 0.9, where 1 is the maximum; inactive = score below 0.9.
Tests used:
[1] = ATG_Hpa5_TRANS: Attagene TRANS-FACTORIAL HepG2 Assay for human GAL4-Hpa5 Hepatocyte Transcription Factor Basal Promoter (AID 2282975; active = hit-call score of the fitted dose curve at least 0.9, where 1 is the maximum;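 also: hits are increases in reporter mRNA over DMSO baseline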); conditions: HepG2 Attagene GAL4-Hpa5 transcription reporter
Summary of the method: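 Basal-promoter GAL4 background control within the HepG2 trans-factorial panel of transiently transfected reporter units. Reporter mRNA is measured 24 h after dosing by RT-PCR and capillary electrophoresis, fitted for gain of signal versus DMSO.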

[2] = ATG_GAL4_TRANS: Attagene TRANS-FACTORIAL HepG2 Assay for GAL4 (Internal Marker) (AID 2282976; active = hit-call score of the fitted dose curve at least 0.9, where 1 is the maximum); conditions: HepG2 Attagene TRANS GAL4 internal marker reporter
Summary of the method: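 First, HepG2 cells were transfected with reporter units under GAL4-UAS control. Next, they were treated with chemical for 24 h. Finally, RNA was reverse-transcribed, PCR-amplified, FAM-labelled and resolved by capillary electrophoresis, with induction scored against DMSO.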

[3] = biological target: Estrogen-related receptor gamma (Homo sapiens) (UniProt P62508); experiment: ATG_ERRg_TRANS: Attagene TRANS-FACTORIAL HepG2 Assay for human Estrogen-Related Receptor gamma (ERRg) (AID 2282977; active = hit-call score of the fitted dose curve at least 0.9, where 1 is the maximum;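 also: hits increase reporter signal over DMSO so potencies reflect activators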); conditions: HepG2 Attagene TRANS reporter, ERRg transactivation
Summary of the method: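 Transient HepG2 transfectants, 24 h compound exposure, GAL4-UAS reporter mRNA by RT-PCR/6-FAM labelling/capillary electrophoresis; positive direction vs DMSO.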

[4] = biological target: Oxysterols receptor LXR-alpha (Homo sapiens) (UniProt Q13133); experiment: ATG_LXRa_TRANS: Attagene TRANS-FACTORIAL HepG2 Assay for human Liver X Receptor alpha (LXRa) (AID 2282980; active = hit-call score of the fitted dose curve at least 0.9, where 1 is the maximum); conditions: HepG2 Attagene TRANS reporter, LXRa transactivation
Summary of the method: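 Transfect HepG2 with GAL4-UAS multiplex reporter constructs (TRANS format, chimeric receptor-GAL4); treat 24 h; extract RNA, reverse-transcribe, PCR-amplify, FAM-label, HpaI-digest; resolve fragments by capillary electrophoresis. Upward response vs DMSO.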

[5] = biological target: Oxysterols receptor LXR-beta (Homo sapiens) (UniProt P55055); experiment: ATG_LXRb_TRANS: Attagene TRANS-FACTORIAL HepG2 Assay for human Liver X Receptor beta (LXRb) (AID 2282981; active = hit-call score of the fitted dose curve at least 0.9, where 1 is the maximum); conditions: HepG2 Attagene TRANS GAL4-LXRb reporter, mRNA
Summary of the method: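 HepG2 cells transiently transfected with multiple reporter transcription units carrying chimeric NR-Gal4 proteins acting on GAL4-UAS reporters; compound exposure 24 h. Reporter mRNA quantified by RT-PCR, 6-FAM labelling, HpaI digestion and capillary electrophoresis; gain of signal versus DMSO.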

[6] = biological target: Hepatocyte nuclear factor 4-alpha (Homo sapiens) (UniProt P41235); experiment: ATG_HNF4a_TRANS: Attagene TRANS-FACTORIAL HepG2 Assay for human Hepatocyte Nuclear Factor 4 alpha (HNF4a) (AID 2282982; active = hit-call score of the fitted dose curve at least 0.9, where 1 is the maximum); conditions: HepG2 HNF4a transactivation reporter, mRNA readout
Summary of the method: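 HepG2 cells transiently transfected with multiplexed GAL4-UAS reporter units responsive to chimeric NR-GAL4 proteins; compound exposure 24 h. Reporter mRNA quantified by RT-PCR, 6-FAM labelling, HpaI digestion and capillary electrophoresis; gain of signal versus DMSO baseline.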

[7] = ATG_M_06_TRANS: Attagene TRANS-FACTORIAL HepG2 Assay for M06 Transcription Factor (Internal Marker) (AID 2282983; active = hit-call score of the fitted dose curve at least 0.9, where 1 is the maximum;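 also: reporter transcript level by RT-PCR then capillary electrophoresis fluorescence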); conditions: HepG2 Attagene TRANS M06 internal marker reporter
Summary of the method: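 Transfect HepG2 with MRTUs → dose compounds 24 h → isolate RNA, oligo(dT) RT → PCR with reporter primers → 6-FAM primer extension → HpaI digest → CE fragment analysis. Positive direction vs DMSO.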

[8] = biological target: Nuclear receptor subfamily 4 group A member 2 (Homo sapiens) (UniProt P43354); experiment: ATG_NURR1_TRANS: Attagene TRANS-FACTORIAL HepG2 Assay for human Nuclear Receptor Related Protein 1 (NURR1) (AID 2282985; active = hit-call score of the fitted dose curve at least 0.9, where 1 is the maximum); conditions: HepG2 Attagene TRANS reporter, mRNA readout
Summary of the method: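 HepG2 cells transiently transfected with GAL4-UAS reporter units and chimeric NR-Gal4 constructs; chemical exposure 24 h. Reporter mRNA quantified by RT-PCR, fluorescent labelling and capillary electrophoresis; gain of signal fitted relative to DMSO baseline.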

[9] = biological target: Transcriptional activator Myb (Homo sapiens) (UniProt P10242); experiment: ATG_Myb_CIS: Attagene CIS-FACTORIAL HepG2 Assay for human Myeloblastosis (Myb) Proto-Oncogene Transcription Factor (AID 2282986); conditions: HepG2 Attagene CIS-FACTORIAL Myb reporter transcription; actives raise or lower the signal
Summary of the method: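 Multiplexed cis-reporter system in HepG2: transient transfection, 24 h treatment, mRNA readout by RT-PCR and capillary electrophoresis. Both increases and decreases are scored versus DMSO negative control.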

[10] = ATG_NFI_CIS: Attagene CIS-FACTORIAL HepG2 Assay for human Nuclear Factor I (NFI) (AID 2282989); conditions: HepG2 cis-regulatory reporter, NFI response element transcription; actives raise or lower the signal
Summary of the method: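 After transient transfection of HepG2 with cis-promoter reporter constructs and 24 h dosing, RNA is reverse-transcribed, amplified, 6-FAM end-labelled and HpaI-digested before capillary analysis. Bidirectional curve fitting against DMSO.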

[11] = biological target: Myc proto-oncogene protein (Homo sapiens) (UniProt P01106); experiment: ATG_Myc_CIS: Attagene CIS-FACTORIAL HepG2 Assay for human Myelocytomatosis (Myc) Proto-Oncogene Transcription Factor (AID 2282990); conditions: HepG2, Attagene cis-reporter transcription factor activity; actives raise or lower the signal
Summary of the method: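 DMSO-normalised, bidirectionally fitted reporter mRNA signal. HepG2 cells transfected with cis reporter constructs, treated 24 h; transcripts detected by RT-PCR, 6-FAM primer extension and CE.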

[12] = ATG_NRF2_ARE_CIS: Attagene CIS-FACTORIAL HepG2 Assay for human Nuclear Factor Erythroid 2 Related Factor 2 (NFR2) response to Antioxidant Response Elements (ARE) (AID 2282992); conditions: HepG2 Attagene ARE/NRF2 reporter, transcription factor activity; actives raise or lower the signal
Summary of the method: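 Cis-factorial assay: transfected HepG2 reporter library, 24 h dosing, mRNA readout via RT-PCR/CE; DMSO-referenced bidirectional analysis.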

[13] = ATG_Oct_MLP_CIS: Attagene CIS-FACTORIAL HepG2 Assay for human Octamer-Binding Transcription Factor (Oct) (AID 2282993); conditions: HepG2 Attagene cis-factorial Oct reporter, mRNA; actives raise or lower the signal
Summary of the method: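 Cells of the HepG2 line express promoter-controlled reporter sequences whose mRNA levels, after 24 h treatment, are measured by RT-PCR and capillary electrophoresis. Increases and decreases are scored relative to DMSO.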

[14] = biological target: Cellular tumor antigen p53 (Homo sapiens) (UniProt P04637); experiment: ATG_p53_CIS: Attagene CIS-FACTORIAL HepG2 Assay for human p53 Transcription Factor (AID 2282994); conditions: HepG2 p53 cis-element reporter, Attagene mRNA; actives raise or lower the signal
Summary of the method: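 Using HepG2 hepatoma cells carrying cis-acting multiplexed reporters, mRNA induction is detected after a 24 h exposure. Gain- and loss-of-signal responses are fitted relative to DMSO-treated cells.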

[15] = BSK_3C_TissueFactor: BioMAP Diversity Plus: 3C Assay for Tissue Factor Biomarker Activity (AID 2282997); conditions: BioMAP 3C HUVEC, tissue factor biomarker readout; actives raise or lower the signal
Summary of the method: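 ELISA read-out of Tissue Factor levels on human umbilical vein endothelium collected 24 h after chemical dosing. Gain or loss of signal was fitted relative to DMSO.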

[16] = BSK_3C_uPAR: BioMAP Diversity Plus: 3C Assay for Urokinase-type plasminogen activator receptor (uPAR) Biomarker Activity (AID 2282998); conditions: BioMAP 3C HUVEC, uPAR biomarker ELISA; actives raise or lower the signal
Summary of the method: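 Endothelial primary cells of human umbilical vein origin received test chemical; 24 h later uPAR was assayed by ELISA. Fitting was bidirectional, DMSO as negative control.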

[17] = biological target: Glucocorticoid receptor (Homo sapiens) (UniProt P04150); experiment: ATG_GR_TRANS: Attagene TRANS-FACTORIAL HepG2 Assay for human Glucocorticoid Receptor (GR) (AID 2282978; active = hit-call score of the fitted dose curve at least 0.9, where 1 is the maximum;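 also: activators score as hits since higher reporter transcript over DMSO is fitted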); conditions: HepG2 Attagene TRANS GR reporter, mRNA transcription
Summary of the method: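 HepG2 transient transfection, multiple reporter units, GAL4-UAS under NR-GAL4 chimera control. 24 h treatment. Reporter mRNA by RT-PCR/CE fluorescence, DMSO as negative control.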

[18] = ATG_NF_kB_CIS: Attagene CIS-FACTORIAL HepG2 Assay for human Nuclear Factor Kappa B (NF-kB) (AID 2282991); conditions: HepG2 Attagene cis-factorial NF-kB reporter mRNA; actives raise or lower the signal
Summary of the method: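 After 24 h compound incubation, transfected HepG2 cells yield total RNA; reporter cDNA is PCR-amplified, end-labelled with 6-FAM, HpaI-digested and analysed on a genetic analyser. Endogenous factor activity, DMSO-referenced bidirectional fit.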

[19] = biological target: Nuclear respiratory factor 1 (Homo sapiens) (UniProt Q16656); experiment: ATG_NRF1_CIS: Attagene CIS-FACTORIAL HepG2 Assay for human Nuclear Respiratory Factor 1 (NRF1) Orphan Gene (AID 2282987); conditions: HepG2 NRF1 cis-element reporter, Attagene multiplex; actives raise or lower the signal
Summary of the method: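 Endogenous factor activity was captured via cis-element-driven reporter transcripts in HepG2 cells. Following 24 h chemical treatment, transcripts were quantified by RT-PCR and capillary electrophoresis.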

[20] = biological target: Bile acid receptor (Homo sapiens) (UniProt Q96RI1); experiment: ATG_FXR_TRANS: Attagene TRANS-FACTORIAL HepG2 Assay for Farnesoid X Receptor (FXR) (AID 2282979; active = hit-call score of the fitted dose curve at least 0.9, where 1 is the maximum;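 also: hits raise reporter mRNA above DMSO so AC50 marks FXR activation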); conditions: HepG2 Attagene TRANS FXR-GAL4 reporter transcription
Summary of the method: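 Transient transfection of HepG2 with multiplexed GAL4-UAS reporter units; exogenous FXR-GAL4 chimera. Dose 24 h → TriZol RNA → oligo(dT) RT → PCR, 6-FAM primer extension, HpaI cut → CE. Gain vs DMSO.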

Measured: AC50

Estrogen-related receptor gamma (Homo sapiens), sequence (P62508 whole entry, looked up, the tested form may be a part): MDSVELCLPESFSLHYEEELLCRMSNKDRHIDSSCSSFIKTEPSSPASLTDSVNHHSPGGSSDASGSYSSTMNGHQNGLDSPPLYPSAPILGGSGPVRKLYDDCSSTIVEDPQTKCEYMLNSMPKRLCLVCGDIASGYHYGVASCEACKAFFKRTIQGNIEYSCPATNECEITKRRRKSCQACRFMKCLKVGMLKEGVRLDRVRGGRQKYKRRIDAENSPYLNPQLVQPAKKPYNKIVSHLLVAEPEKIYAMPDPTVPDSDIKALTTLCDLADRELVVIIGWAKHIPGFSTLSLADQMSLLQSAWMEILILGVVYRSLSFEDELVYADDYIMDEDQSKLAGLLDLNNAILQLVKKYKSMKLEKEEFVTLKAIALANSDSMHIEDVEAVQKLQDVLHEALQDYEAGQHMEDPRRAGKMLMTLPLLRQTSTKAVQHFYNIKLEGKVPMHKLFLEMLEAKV
Myc proto-oncogene protein (Homo sapiens), sequence (P01106 whole entry, looked up): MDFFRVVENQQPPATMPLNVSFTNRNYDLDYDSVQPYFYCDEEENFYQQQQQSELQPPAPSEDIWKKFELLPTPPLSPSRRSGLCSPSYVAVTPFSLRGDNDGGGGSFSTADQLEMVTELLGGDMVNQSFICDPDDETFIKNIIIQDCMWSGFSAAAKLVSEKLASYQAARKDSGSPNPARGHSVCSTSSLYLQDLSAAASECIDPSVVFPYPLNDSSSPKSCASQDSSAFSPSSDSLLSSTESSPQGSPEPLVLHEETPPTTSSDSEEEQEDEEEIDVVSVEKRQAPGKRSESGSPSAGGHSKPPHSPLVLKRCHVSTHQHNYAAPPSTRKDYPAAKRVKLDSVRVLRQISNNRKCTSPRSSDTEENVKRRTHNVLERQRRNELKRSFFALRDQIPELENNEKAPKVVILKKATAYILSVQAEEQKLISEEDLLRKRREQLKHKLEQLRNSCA
Transcriptional activator Myb (Homo sapiens), sequence (P10242 whole entry, looked up): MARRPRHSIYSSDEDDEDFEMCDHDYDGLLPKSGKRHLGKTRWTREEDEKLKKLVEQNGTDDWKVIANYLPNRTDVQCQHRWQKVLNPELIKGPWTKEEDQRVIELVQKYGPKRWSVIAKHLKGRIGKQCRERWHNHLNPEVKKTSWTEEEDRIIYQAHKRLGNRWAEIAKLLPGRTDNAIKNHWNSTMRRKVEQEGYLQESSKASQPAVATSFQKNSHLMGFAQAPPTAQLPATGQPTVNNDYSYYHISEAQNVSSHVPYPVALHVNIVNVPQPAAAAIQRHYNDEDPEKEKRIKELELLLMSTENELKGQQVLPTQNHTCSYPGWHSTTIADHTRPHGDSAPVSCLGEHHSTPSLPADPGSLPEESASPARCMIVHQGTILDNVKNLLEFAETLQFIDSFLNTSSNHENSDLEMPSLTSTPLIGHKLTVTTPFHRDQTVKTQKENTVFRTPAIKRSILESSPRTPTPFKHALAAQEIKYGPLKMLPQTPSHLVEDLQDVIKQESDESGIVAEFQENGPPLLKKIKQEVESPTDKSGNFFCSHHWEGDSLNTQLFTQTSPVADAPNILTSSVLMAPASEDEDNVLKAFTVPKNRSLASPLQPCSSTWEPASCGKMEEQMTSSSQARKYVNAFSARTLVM
Hepatocyte nuclear factor 4-alpha (Homo sapiens), sequence (P41235 whole entry, looked up, the tested form may be a part): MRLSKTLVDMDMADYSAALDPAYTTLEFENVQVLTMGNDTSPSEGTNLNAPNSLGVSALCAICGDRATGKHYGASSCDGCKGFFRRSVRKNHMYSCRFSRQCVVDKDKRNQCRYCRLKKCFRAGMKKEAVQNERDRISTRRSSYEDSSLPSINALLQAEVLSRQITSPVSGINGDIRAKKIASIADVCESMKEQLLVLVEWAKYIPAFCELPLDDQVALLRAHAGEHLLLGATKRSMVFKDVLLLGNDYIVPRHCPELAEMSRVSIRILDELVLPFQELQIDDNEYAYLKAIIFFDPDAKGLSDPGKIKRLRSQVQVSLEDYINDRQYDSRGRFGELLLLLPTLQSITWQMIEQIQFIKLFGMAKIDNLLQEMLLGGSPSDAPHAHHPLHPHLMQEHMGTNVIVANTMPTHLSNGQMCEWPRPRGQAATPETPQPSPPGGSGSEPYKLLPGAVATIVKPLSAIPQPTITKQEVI
Nuclear respiratory factor 1 (Homo sapiens), sequence (Q16656 whole entry, looked up): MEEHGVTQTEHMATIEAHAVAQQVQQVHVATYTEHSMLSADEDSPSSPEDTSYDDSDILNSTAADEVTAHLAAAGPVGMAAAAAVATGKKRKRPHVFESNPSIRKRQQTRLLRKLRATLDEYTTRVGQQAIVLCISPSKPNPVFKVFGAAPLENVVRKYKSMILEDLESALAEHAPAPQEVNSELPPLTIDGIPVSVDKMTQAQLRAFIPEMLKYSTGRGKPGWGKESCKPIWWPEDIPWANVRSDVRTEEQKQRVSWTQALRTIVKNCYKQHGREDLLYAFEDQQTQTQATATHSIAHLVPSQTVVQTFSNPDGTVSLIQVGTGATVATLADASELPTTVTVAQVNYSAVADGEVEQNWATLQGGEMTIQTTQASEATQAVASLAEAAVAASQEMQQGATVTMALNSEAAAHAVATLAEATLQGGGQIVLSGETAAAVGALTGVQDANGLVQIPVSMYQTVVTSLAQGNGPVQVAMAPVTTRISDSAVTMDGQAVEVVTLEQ
Bile acid receptor (Homo sapiens), sequence (Q96RI1 whole entry, looked up, the tested form may be a part): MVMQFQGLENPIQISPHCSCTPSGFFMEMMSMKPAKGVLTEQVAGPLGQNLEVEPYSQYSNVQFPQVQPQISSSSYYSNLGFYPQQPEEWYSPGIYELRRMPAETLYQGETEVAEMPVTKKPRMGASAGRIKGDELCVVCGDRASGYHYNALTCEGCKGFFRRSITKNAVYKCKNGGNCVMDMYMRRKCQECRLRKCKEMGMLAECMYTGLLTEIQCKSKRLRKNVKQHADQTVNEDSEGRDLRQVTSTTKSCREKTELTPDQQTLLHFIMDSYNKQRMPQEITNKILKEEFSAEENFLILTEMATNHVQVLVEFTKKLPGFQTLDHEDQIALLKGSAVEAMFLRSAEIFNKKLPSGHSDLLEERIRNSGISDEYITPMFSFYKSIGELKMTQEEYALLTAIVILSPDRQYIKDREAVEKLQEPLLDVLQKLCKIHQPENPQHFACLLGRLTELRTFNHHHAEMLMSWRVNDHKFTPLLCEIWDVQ
Glucocorticoid receptor (Homo sapiens), sequence (P04150 whole entry, looked up, the tested form may be a part): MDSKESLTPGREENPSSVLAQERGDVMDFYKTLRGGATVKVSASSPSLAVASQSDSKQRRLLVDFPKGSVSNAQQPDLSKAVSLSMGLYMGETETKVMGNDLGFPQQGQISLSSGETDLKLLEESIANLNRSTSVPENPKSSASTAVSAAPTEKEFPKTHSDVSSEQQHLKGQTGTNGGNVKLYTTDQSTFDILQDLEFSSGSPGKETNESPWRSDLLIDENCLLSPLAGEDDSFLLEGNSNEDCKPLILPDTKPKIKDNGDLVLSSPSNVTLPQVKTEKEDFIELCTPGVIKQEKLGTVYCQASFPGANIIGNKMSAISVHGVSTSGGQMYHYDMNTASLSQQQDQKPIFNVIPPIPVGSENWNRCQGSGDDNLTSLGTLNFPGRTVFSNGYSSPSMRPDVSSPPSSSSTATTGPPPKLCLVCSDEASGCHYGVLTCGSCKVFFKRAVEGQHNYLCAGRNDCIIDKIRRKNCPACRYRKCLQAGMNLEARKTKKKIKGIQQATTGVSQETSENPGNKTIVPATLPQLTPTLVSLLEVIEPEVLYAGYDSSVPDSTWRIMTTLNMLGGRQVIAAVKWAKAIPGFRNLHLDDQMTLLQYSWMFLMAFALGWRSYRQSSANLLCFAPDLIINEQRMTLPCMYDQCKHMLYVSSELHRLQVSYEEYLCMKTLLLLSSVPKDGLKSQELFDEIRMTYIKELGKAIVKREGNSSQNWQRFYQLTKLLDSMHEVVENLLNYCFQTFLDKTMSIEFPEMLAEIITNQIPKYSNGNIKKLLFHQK
Nuclear receptor subfamily 4 group A member 2 (Homo sapiens), sequence (P43354 whole entry, looked up, the tested form may be a part): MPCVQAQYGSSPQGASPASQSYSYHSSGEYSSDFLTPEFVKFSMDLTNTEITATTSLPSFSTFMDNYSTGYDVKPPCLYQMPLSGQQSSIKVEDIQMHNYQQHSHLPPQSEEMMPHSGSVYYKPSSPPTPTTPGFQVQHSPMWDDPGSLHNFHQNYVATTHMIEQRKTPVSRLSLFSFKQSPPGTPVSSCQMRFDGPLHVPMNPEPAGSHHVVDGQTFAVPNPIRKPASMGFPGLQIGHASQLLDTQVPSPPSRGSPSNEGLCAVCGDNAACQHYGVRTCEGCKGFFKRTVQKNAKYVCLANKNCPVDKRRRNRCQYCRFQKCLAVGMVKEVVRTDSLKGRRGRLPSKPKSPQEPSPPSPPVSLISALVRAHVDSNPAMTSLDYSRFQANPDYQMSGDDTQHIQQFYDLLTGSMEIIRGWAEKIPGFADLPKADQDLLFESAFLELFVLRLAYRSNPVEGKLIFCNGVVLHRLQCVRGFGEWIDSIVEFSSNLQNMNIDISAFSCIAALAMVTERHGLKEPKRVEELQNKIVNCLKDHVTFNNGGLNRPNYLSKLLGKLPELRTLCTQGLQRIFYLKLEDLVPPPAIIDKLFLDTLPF
Oxysterols receptor LXR-alpha (Homo sapiens), sequence (Q13133 whole entry, looked up, the tested form may be a part): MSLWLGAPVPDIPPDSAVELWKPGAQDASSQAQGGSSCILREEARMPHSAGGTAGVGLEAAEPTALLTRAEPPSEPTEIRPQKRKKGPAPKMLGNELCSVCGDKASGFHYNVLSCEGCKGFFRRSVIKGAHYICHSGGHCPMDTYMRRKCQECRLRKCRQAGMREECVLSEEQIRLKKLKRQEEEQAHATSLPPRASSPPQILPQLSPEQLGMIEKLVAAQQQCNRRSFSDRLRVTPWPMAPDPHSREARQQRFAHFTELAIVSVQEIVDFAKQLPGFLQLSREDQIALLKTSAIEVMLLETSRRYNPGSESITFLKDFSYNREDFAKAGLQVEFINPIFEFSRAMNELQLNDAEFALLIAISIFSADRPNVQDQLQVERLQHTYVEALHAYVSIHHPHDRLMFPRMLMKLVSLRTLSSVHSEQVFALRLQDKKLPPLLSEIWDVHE

O=S(=O)(O)C(F)(F)C(F)(F)C(F)(F)C(F)(F)C(F)(F)C(F)(F)C(F)(F)C(F)(F)F
inactive: [1] | [2] | [3] | [4] | [5] | [6] | [7] | [8] | [9] | [10] | [11] | [12] | [13] | [14] | [15] | [16]
active: [10] 133 µM | [11] 23 µM and 48.3 µM | [12] 24.7 µM [middle of 9 runs] | [13] 135 µM and 54.7 µM | [14] 108 µM and 66.1 µM and 240 µM | [16] 32.8 µM

O=C(O)COc1ccc(Cl)cc1Cl
not listed: [3] | [4] | [5] | [18] | [19] | [20]
inactive: all other assays above

Cc1[nH]c(=O)n(C(C)(C)C)c(=O)c1Cl
inactive: [1] | [4] | [6] | [7] | [9] | [10] | [11] | [18] | [15] | [16]
active: [12] 20.1 µM | [13] 24.2 µM

CC1(C)C(C=C(Cl)Cl)C1C(=O)OC(C#N)c1ccc(F)c(Oc2ccccc2)c1 (stereo not drawn)
active: [12] 7.81 µM | [13] 2.22 µM
not listed: [4] | [5] | [6] | [20]
inactive: all other assays above

CC(C)(C)C(O)C(Oc1ccc(Cl)cc1)n1cncn1 (stereo not drawn)
inactive: [1] | [2] | [4] | [6] | [7] | [8] | [9] | [10] | [11] | [18] | [12] | [13] | [14] | [15] | [16]
active: [12] 4.01 µM | [13] 2.07 µM

CNC(=O)Oc1cccc(N=CN(C)C)c1
active: [10] 82.3 µM | [12] 50 µM | [13] 25.7 µM
not listed: [2] | [3] | [5] | [8] | [17] | [18] | [19]
inactive: all other assays above

O=[N+]([O-])/N=C1\NCCN1Cc1ccc(Cl)nc1
not listed: [2] | [3] | [5] | [6] | [7] | [14] | [18] | [19]
inactive: all other assays above

CCC(C)Nc1c([N+](=O)[O-])cc(C(C)(C)C)cc1[N+](=O)[O-] (stereo not drawn)
inactive: [1] | [4] | [6] | [8] | [9] | [10] | [11] | [15]
active: [12] 8.79 µM | [13] 15.1 µM | [16] 17.8 µM

CCCN(CCC)c1c([N+](=O)[O-])cc(C(F)(F)F)cc1[N+](=O)[O-]
active: [12] 8.43 µM | [13] 2.29 µM
not listed: [3] | [4] | [5] | [6] | [14] | [17] | [20]
inactive: all other assays above

CNC(=O)CSP(=S)(OC)OC
not listed: [2] | [3] | [5] | [14] | [17] | [18] | [20]
inactive: all other assays above

N#Cc1c(Cl)c(Cl)c(Cl)c(C#N)c1Cl
active: [12] 0.0739 µM | [13] 0.143 µM | [15] 1.37 µM | [16] 1.8 µM
not listed: [2] | [3] | [5] | [7] | [8] | [19]
inactive: all other assays above

CCC(C)(C)C(=O)OC1=C(c2ccc(Cl)cc2Cl)C(=O)OC12CCCCC2
active: [11] 4.04 µM | [12] 1.27 µM | [15] 13.4 µM | [16] 33.9 µM
inactive: [1] | [3] | [4] | [8] | [9] | [10] | [18] | [13] | [14]

CCOc1nc(NC)nc(NC(=O)NS(=O)(=O)c2ccccc2C(=O)OC)n1
not listed: [2] | [4] | [5] | [6] | [7] | [8] | [19]
inactive: all other assays above

CCc1ccc(C(=O)NN(C(=O)c2cc(C)cc(C)c2)C(C)(C)C)cc1
active: [18] 9.92 µM | [12] 9.92 µM | [16] 20 µM
not listed: [2] | [4] | [5] | [8] | [19]
inactive: all other assays above

Reference: PubChem BioAssay (EPA / NIEHS)
